Seven molecules from PubChem BioAssay (NCI) can be followed below.

Test systems include NCI-H23 lung; NCI-H226 lung; NCI-H322M lung; HOP-62 NSCLC; NCI-H460 lung; HOP-92 NSCLC; NCI-H522 lung; A549/ATCC NSCLC; 786-0 renal; COLO 205 colon; DU-145 prostate; K-562 leukemia; MALME-3M melanoma; MDA-MB-231 breast; SF-268 CNS; SF-295 CNS; SF-539 CNS; UACC-257 melanoma; M14 melanoma.
Common to all, as to experiment: NCI-60 one-dose screen, 48 h (100 = growth as untreated, 0 = no growth, -100 = all killed)
Holding throughout (conditions): 10 µM unless noted

About 83,000 compounds went through this panel and 20% of them were active in at least one assay; those are over-represented in the sample as a whole.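 Cell lines were cultured in 96-well plates, exposed to a single compound concentration, and assessed for percent growth 48 hours later.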 Unmarked numbers belong to inactive results. The source made the active and inactive calls. Rule for the calls: active = growth percent below 10; inactive = the rest.

On to `COc1ccc(C(=O)/C=C/c2cn(Cc3ccc(Cl)cc3)c3ccccc23)cc1`, for which the growth was 87.5% in the assay on NCI-H23 lung; 55.1% in the assay with NCI-H226 lung; 79.5% in the assay with NCI-H322M lung; 58.9% with HOP-62 NSCLC; 11.8% in the assay on NCI-H460 lung; 77.3% with HOP-92 NSCLC. The growth in the assay with NCI-H522 lung is 26.5%; with A549/ATCC NSCLC, 57.2%; in the assay on 786-0 renal, 26.9%; in the assay with COLO 205 colon it was 62.9%; in the assay with DU-145 prostate, 87.4%; in the assay with K-562 leukemia, 15.5%. The growth was 59.9% in the assay on MALME-3M melanoma; 64.5% in the assay on MDA-MB-231 breast; 72.4% in the assay on SF-268 CNS; 60.2% in the assay on SF-295 CNS; 55.8% in the assay with SF-539 CNS; 81.8% with UACC-257 melanoma. Besides, the growth with M14 melanoma was -60.1% (active).
Take `O=C1c2ccccc2C(=O)c2c(NCCN=Cc3ccccc3O)cccc21`: the growth with NCI-H23 lung is 66.6%; in the assay with NCI-H226 lung, 56.3%; with NCI-H322M lung, 68.3%; in the assay with HOP-62 NSCLC, 21.7%; in the assay with NCI-H460 lung, 20.9%; in the assay with HOP-92 NSCLC, 32%. Further, the growth is 58.2% in the assay with NCI-H522 lung; 49% with A549/ATCC NSCLC; -48.4% (active) in the assay with 786-0 renal; 42.2% in the assay with COLO 205 colon; -26% (active) in the assay with DU-145 prostate; 41.6% in the assay on K-562 leukemia. Also, the growth was 80.2% with MALME-3M melanoma; 66.3% in the assay on MDA-MB-231 breast; 51.2% in the assay on SF-268 CNS; 2.48% (active) with SF-295 CNS; 62% with SF-539 CNS; -14.3% (active) in the assay with UACC-257 melanoma. In addition, the growth with M14 melanoma was 35.6%.
For `C/C(=C(/c1ccccc1)c1ccc(OCC(O)CNCCN2CCOCC2)cc1)c1ccccc1` (stereo not drawn), the growth was 83.2% in the assay with NCI-H23 lung; 96.1% with NCI-H226 lung; 72.7% in the assay on NCI-H322M lung; 54.9% in the assay with HOP-62 NSCLC; 17.6% in the assay with NCI-H460 lung; 59.1% with HOP-92 NSCLC. For the same molecule, the growth is 44.6% with NCI-H522 lung; 70.8% in the assay on A549/ATCC NSCLC; 97.6% in the assay with 786-0 renal; -64.5% (active) in the assay on COLO 205 colon; 67.8% in the assay on DU-145 prostate; 2.44% (active) with K-562 leukemia. For the same molecule, the growth in the assay with MALME-3M melanoma was -71.2% (active); in the assay on MDA-MB-231 breast, 29.4%; in the assay with SF-268 CNS it was 78.5%; in the assay with SF-295 CNS, 71.2%; in the assay with SF-539 CNS it was 72.8%; with UACC-257 melanoma, -27.5% (active). For the same molecule, in the assay with M14 melanoma, the growth is 92.6%.
As for `COc1cc(NCC(O)CN(CC(C)C)C2CCCC2)c2ncccc2c1` (stereo not drawn), the growth was 77.6% with NCI-H23 lung; 94.3% with NCI-H226 lung; 110% in the assay with NCI-H322M lung; 86.5% in the assay on HOP-62 NSCLC; 89.4% in the assay on NCI-H460 lung; 73.8% with HOP-92 NSCLC. The growth in the assay with NCI-H522 lung was 70.6%; in the assay on A549/ATCC NSCLC, 66.1%; in the assay on 786-0 renal it was 89.3%; in the assay with COLO 205 colon, 97%; in the assay on DU-145 prostate, 98.4%; in the assay on K-562 leukemia, 73.2%. Also, the growth in the assay on MALME-3M melanoma was 147%; in the assay with MDA-MB-231 breast it was 66.8%; with SF-268 CNS, 82.7%; in the assay on SF-295 CNS it was 92.2%; in the assay with SF-539 CNS, 99.8%; with UACC-257 melanoma, 85.5%. Further, the growth in the assay with M14 melanoma was 95.8%.
Regarding `COc1ccc(CNC(=O)COc2ccc(/C=N/Nc3nc4ccccc4s3)cc2)cc1`, the growth with NCI-H23 lung is 33.9%; in the assay with NCI-H226 lung it was 18%; in the assay on NCI-H322M lung it was 30.2%; in the assay with HOP-62 NSCLC, 39.3%; with NCI-H460 lung it was -12.6% (active); with HOP-92 NSCLC, -24.8% (active). For the same molecule, the growth in the assay with NCI-H522 lung is 31.1%; in the assay with A549/ATCC NSCLC it was 26.5%; in the assay with 786-0 renal, -6.47% (active); with COLO 205 colon, 64%; with DU-145 prostate it was -49.1% (active); with K-562 leukemia it was 34.8%. The growth with MALME-3M melanoma is 24.1%; in the assay with MDA-MB-231 breast it was 10.2%; with SF-268 CNS, 19.9%; in the assay on SF-295 CNS it was 47.4%; with SF-539 CNS it was 21.1%; in the assay with UACC-257 melanoma, 53.8%. Further, the growth in the assay on M14 melanoma is 54%.
For `O=S(=O)(NCCNc1nccc(-c2c(-c3ccc(F)c(O)c3)nc3sccn23)n1)c1ccccc1`, the growth in the assay on NCI-H23 lung was 72.2%; in the assay on NCI-H226 lung it was 99.8%; in the assay on NCI-H322M lung, 96.1%; in the assay with HOP-62 NSCLC, 98.9%; with NCI-H460 lung it was 75.3%; with HOP-92 NSCLC it was 63.9%. Further, the growth in the assay on NCI-H522 lung is 59.3%; in the assay with A549/ATCC NSCLC it was 81.8%; in the assay with 786-0 renal, 113%; in the assay on COLO 205 colon it was 33.9%; in the assay with DU-145 prostate it was 77.5%; in the assay with K-562 leukemia, 37.2%. Further, the growth was 1.46% (active) with MALME-3M melanoma; 51.6% in the assay on MDA-MB-231 breast; 84.5% in the assay on SF-268 CNS; 110% with SF-295 CNS; 94.3% with SF-539 CNS; 16.2% in the assay with UACC-257 melanoma. Further, the growth with M14 melanoma was 14.5%.
With `C[C@]12CCc3nc(Nc4cccc(O)c4)sc3C1=CC[C@@H]1[C@@H]2CC[C@]2(C)/C(=N\NC(N)=S)CC[C@@H]12`, the growth in the assay on NCI-H23 lung was 57.3%; in the assay on NCI-H226 lung, 91.8%; in the assay with NCI-H322M lung it was 73.5%; in the assay with HOP-62 NSCLC it was 32%; in the assay with NCI-H460 lung, 21.3%; in the assay on HOP-92 NSCLC, 52.1%. Also, the growth was -12.2% (active) in the assay on NCI-H522 lung; 59.3% in the assay on A549/ATCC NSCLC; -36% (active) with 786-0 renal; 42.7% in the assay with COLO 205 colon; 8.45% (active) in the assay with DU-145 prostate; 3.19% (active) with K-562 leukemia. The growth is 39% in the assay on MALME-3M melanoma; 26.2% in the assay on MDA-MB-231 breast; 37.6% in the assay on SF-268 CNS; -34% (active) with SF-295 CNS; -48% (active) in the assay with SF-539 CNS; 74% in the assay with UACC-257 melanoma. The growth with M14 melanoma was 31.1%.
